# Results: PubChem BioAssay AID743361 (Molecular Libraries Program, Specialized Chemistry Center, …, 2014)
# Values without a mark were called inactive. Active and inactive are the calls of the source. No rule for the calls is given here.
# Experiment: Rhodamine 123 quenching counterscreen activity, dose response, counter-screen for mtPTP inhibitor project, biochemical, dry powder samples, uHTS hits, fluorescence (AID 743361)
# Settings: Rhodamine 123 fluorescence quenching counterscreen, cell-free
row,Compound,IC50
1,O=C(Nc1ccc(CN2CCCCC2)cc1)c1cc(Cl)ccc1O,> 100 µM
2,COc1ccc(Cl)cc1C(=O)Nc1ccc(CCN2CCCCC2)cc1,> 100 µM
3,COc1ccc(Cl)cc1S(=O)(=O)Nc1ccc(CN2CCCCC2)cc1,> 100 µM
4,CC1(C)CCN(CCCC(=O)c2ccc(Br)cc2)CC1,> 100 µM
5,COc1ccc(Cl)cc1C(=O)Nc1ccc(N2CCCCC2)cc1,> 100 µM
6,O=C(Nc1ccc(F)cc1F)c1cc(-c2ccccc2)on1,> 100 µM
7,COc1ccc(Cl)cc1S(=O)(=O)Nc1ccc(CN2CCN(C)CC2)cc1,> 100 µM
8,C[C@@H]1CCC[C@H](C)N1CCCC(=O)c1ccc(Br)cc1,> 100 µM
9,CCCc1cc(C(=O)Nc2c(F)cc(F)cc2Br)no1,> 100 µM
10,COc1ccc(Cl)c(C(=O)Nc2ccc(CCN3CCN(C)CC3)cc2)c1,> 100 µM
11,CN1CCN(c2ccc(Cl)cc2NC(=O)/C=C/c2cccc(F)c2)CC1,> 100 µM
12,O=S(=O)(Nc1ccc(CCN2CCCCC2)cc1)c1cc(Cl)cc(Cl)c1,> 100 µM
13,COc1ccc(Cl)cc1C(=O)Nc1ccc(CCN2CCN(C)CC2)cc1,> 100 µM
14,O=C(Nc1ccc(CN2CCCCC2)cc1)c1ccc(Cl)c(OCc2ccccc2)c1,28.2 µM (active)
15,COc1ccc(C(=O)CCN2CCCC(C)C2)cc1 (stereo unspecified),> 100 µM
16,COc1c(Cl)cccc1NC(=O)c1cc(-c2cccc(O)c2)on1,> 100 µM

row,Compound,IC50
1,COc1ccc(Cl)cc1S(=O)(=O)Nc1ccc(CCN2CCCCC2)cc1,> 100 µM
2,CCc1ccccc1NC(=O)c1cc(-c2ccccc2)on1,> 100 µM
3,O=C(Nc1ccc(CN2CCCCC2)cc1)c1cccc(OCc2ccccc2)c1,55.4 µM (active)
4,COc1ccc(Cl)c(C(=O)Nc2ccc(CCN3CCCCC3)cc2)c1,> 100 µM
5,Cc1cc(NC(=O)c2cc(-c3ccc(F)cc3)on2)no1,> 100 µM
6,CN1CCN(CCc2ccc(NS(=O)(=O)c3cccc(Cl)c3)cc2)CC1,> 100 µM
7,O=S(=O)(Nc1ccc(CN2CCCCC2)cc1)c1ccc(F)c(Cl)c1,> 100 µM
8,COc1ccc(Cl)c(C(=O)Nc2cccc(CN3CCN(C(=O)OC(C)(C)C)CC3)c2)c1,> 100 µM
9,CN1CCN(Cc2ccc(NS(=O)(=O)c3ccc(F)c(Cl)c3)cc2)CC1,> 100 µM
10,O=C(Nc1ccc(Cl)cc1)c1cc(-c2ccccc2)on1,> 100 µM
11,CN1CCN(c2ccc(NC(=O)c3cccc(OCc4ccccc4)c3)cc2)CC1,> 100 µM
12,Cc1ccc(-c2cc(C(=O)Nc3cccc(Cl)c3)no2)cc1,> 100 µM
13,COc1ccccc1C(=O)Nc1ccc(C(=O)N2CCCCC2)cc1,> 100 µM
14,COc1ccc(Cl)cc1C(=O)Nc1ccc(CCN2CCNCC2)cc1,> 100 µM
15,O=C(Nc1ccc(N2CCCCC2)cc1)c1cccc(OCc2ccccc2)c1,> 100 µM
